The record followed here is PubChem BioAssay AID602281 (The Scripps Research Institute Molecular Screening Center, 2012).

Where “and” joins values, the source holds several entries; their conditions need not be identical. Identical values can stand only once. Screen size: about 360,000 compounds; about 2,900 (0.81%) were called active.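 Rule for the calls: active = inhibition above the mean inhibition across every tested compound plus 3 SD (cut at about 22% in these data); inactive = the rest.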 This excerpt belongs to a sample that is enriched for actives. More than one record can exist for a structure, and the calls need not agree.

The target in this test is Perilipin-5 (Homo sapiens) + 1-acylglycerol-3-phosphate O-acyltransferase ABHD5 (Homo sapiens) (UniProt Q00G26+Q8WTS1). Put plainly: blockers of ABHD5 binding to perilipin-5 – cell lysate, split luciferase complementation, luminescence, primary screen (AID 602281).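 Note: 0% = DMSO only wells and the 100% control is not disclosed.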 As to conditions: Split G. princeps luciferase complementation, 4 h, at 4 µM, stronger effect = higher value.
Chain of Perilipin-5 (Homo sapiens) + 1-acylglycerol-3-phosphate O-acyltransferase ABHD5 (Homo sapiens) (Q00G26 whole entry, looked up): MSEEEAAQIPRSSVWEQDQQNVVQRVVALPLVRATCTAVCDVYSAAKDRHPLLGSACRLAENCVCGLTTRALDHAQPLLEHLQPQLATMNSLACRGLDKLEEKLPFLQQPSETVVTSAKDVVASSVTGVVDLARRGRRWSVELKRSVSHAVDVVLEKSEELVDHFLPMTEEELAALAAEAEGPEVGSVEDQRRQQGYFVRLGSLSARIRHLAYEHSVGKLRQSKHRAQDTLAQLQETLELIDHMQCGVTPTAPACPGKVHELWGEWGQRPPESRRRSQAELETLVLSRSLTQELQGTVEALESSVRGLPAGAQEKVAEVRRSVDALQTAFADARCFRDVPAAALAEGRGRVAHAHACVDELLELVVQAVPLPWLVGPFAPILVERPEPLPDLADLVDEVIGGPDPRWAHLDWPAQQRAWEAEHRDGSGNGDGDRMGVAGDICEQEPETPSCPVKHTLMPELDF
Chain of Perilipin-5 (Homo sapiens) + 1-acylglycerol-3-phosphate O-acyltransferase ABHD5 (Homo sapiens) (Q8WTS1 whole entry, looked up): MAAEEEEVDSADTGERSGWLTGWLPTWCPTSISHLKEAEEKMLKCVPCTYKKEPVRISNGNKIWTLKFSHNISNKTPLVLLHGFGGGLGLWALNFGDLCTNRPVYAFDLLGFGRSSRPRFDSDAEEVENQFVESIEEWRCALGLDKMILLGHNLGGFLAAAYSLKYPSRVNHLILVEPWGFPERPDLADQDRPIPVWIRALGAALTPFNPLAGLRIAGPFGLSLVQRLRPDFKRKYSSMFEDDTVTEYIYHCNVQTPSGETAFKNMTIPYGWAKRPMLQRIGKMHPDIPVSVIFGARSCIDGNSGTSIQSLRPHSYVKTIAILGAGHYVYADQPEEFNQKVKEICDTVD
As for `COc1ccc2c(c1OC)C(=O)OC2Nc1nc(-c2ccccc2)cs1` (configuration not stated), the inhibition (commonly the relative decrease from the control value, in per cent) is 38.8% (active).

With `Cc1cn(C2C=CC(CO)O2)c(=O)[nH]c1=O` (configuration not stated), the inhibition was 6.6% (inactive).

As for `CCN(CC(=O)Nc1c(F)cccc1F)C(=O)c1ccc(S(=O)(=O)N2CCCCC2)cc1`, the inhibition was 0.66% (inactive).

For `CC(=O)c1ccc(NC(=O)CCc2nnc3ccc(NCc4ccco4)nn23)cc1`, the inhibition is 27.9% (active).

`CCN(CC)CCN(C(=O)c1ccc2c(c1)CCCC2)c1nc2c(OC)cccc2s1`: the inhibition was 25% (active).

As for `O=C(Nc1n[nH]c(C(F)(F)F)n1)c1cccs1`, the inhibition was 3.2% (inactive).

`CCCCCNC(=O)C1C(=O)Nc2ccccc2C(=O)N1C(C)(C)C` (configuration not stated): the inhibition is 4.37% (inactive).

Turning to `O=C(O)CC(SCC(=O)Nc1ccc(Br)cc1)C(=O)O` (configuration not stated), the inhibition is 0.5% (inactive).

On to `S=C(Nc1ccc(Br)cc1Cl)N1CCC2(CC1)OCCO2`, for which the inhibition was -3.87% (inactive).

As to `COc1ccccc1C(=O)C(O)c1ccccc1OC` (configuration not stated), the inhibition is 4.01% (inactive).

In the case of `Oc1c(CN2CCOCC2)ccc(CN2CCOCC2)c1O`, the inhibition was -0.13% (inactive).

For the compound `CCOc1ccc2nc(Cl)c(C3CC(c4ccccc4)=NN3C(=O)c3cccs3)cc2c1` (configuration not stated), the inhibition was -5.74% (inactive).

For the compound `c1ccc(CCC2=NCCn3cccc32)cc1`, the inhibition was 16.9% (inactive) and 27.5% (active).

Consider `Cc1csc2ncc(C(=O)N(Cc3ccccc3)c3ccccn3)c(=O)n12`, for which the inhibition is 3.35% (inactive).

As to `O=C(c1cc(C2CCCCN2S(=O)(=O)c2ccccc2)on1)N1CCOCC1` (configuration not stated), the inhibition was 3.58% (inactive).

Take `CCN(CCCNC(=O)c1ccc2c(c1)NC(=O)CN2C)c1cccc(C)c1`: the inhibition is 76.6% (active).

For the compound `O=C(Nc1ccc(F)cc1)C(CCc1ccccc1)N1CCN(CC(=O)N2CCCC2)CC1` (configuration not stated), the inhibition is -3.25% (inactive).

On to `COC(=O)C[C@H]1C[C@@H]2c3cc(NC(=O)Nc4ccccc4)ccc3O[C@@H]2[C@@H](CO)O1`, for which the inhibition was 3.8% (inactive).

For the compound `Cc1ccc2nc(-c3ccco3)c(Cc3cccc(Cl)c3)n2c1`, the inhibition was 32.1% (active).

On to `COC(=O)[C@@]1(Cc2ccc(OC)cc2)[C@H]2c3cc(C(=O)N4CCCC4)n(Cc4ccc(OC(F)(F)F)cc4)c3C[C@H]2CN1C(=O)c1ccccc1`, for which the inhibition is 18.3% (inactive).

For `O=C(Nc1ccccc1Cl)/C(Cl)=C(\Cl)S(=O)c1ccccc1` (configuration not stated), the inhibition was 81.7% (active).

As for `c1ccc(-c2c[nH]c(-c3ccccc3)c2)cc1`, the inhibition was -5.36% (inactive).

Turning to `CN=C(c1ccccc1)c1c(C)cccc1C`, the inhibition is 4.42% (inactive).

Consider `Cc1ccnc(NC(=O)c2ccc(Cl)c([N+](=O)[O-])c2)c1`, for which the inhibition was 5.06% (inactive).

`CCO[C@H]1OC(C(=O)Nc2ccccc2)=C[C@@H](C2CC2)[C@@H]1CCCO`: the inhibition was -3.76% (inactive).

`CCN(C(=O)COC(=O)c1cc(NS(=O)(=O)c2ccc(Cl)c([N+](=O)[O-])c2)ccc1O)C1CCCCC1`: the inhibition is -3.6% (inactive).

Turning to `O=C1CCCC(O)=C1N=Nc1ccc2ncsc2c1`, the inhibition was -5.19% (inactive).

As to `Nc1cc(N2CCCCCC2)c2nonc2c1[N+](=O)[O-]`, the inhibition is 3.02% (inactive).

For `CCOC(=O)C(=Cc1ccccc1OC)C(=O)OCC`, the inhibition is 35.8% (active).

`Cc1ccc(NC(=S)N2CCN(c3ncccn3)CC2)cc1C`: the inhibition is 5.22% (inactive).

Turning to `NC(=O)C(Cc1ccccc1)NC(=O)C12CC3CC(CC(C3)C1)C2` (configuration not stated), the inhibition was -7.59% (inactive).

With `O=C(CSc1nnc(CNC(=O)c2ccc(F)cc2)o1)Nc1ccc2c(c1)OCO2`, the inhibition was -2.58% (inactive).

Regarding `COC(=O)C1(C)NC(c2ccccc2OC)C2C(=O)N(c3ccccc3)C(=O)C21` (configuration not stated), the inhibition is 69.3% (active).

For the compound `Cc1ccnc(SCCn2c(N(C)Cc3ccccc3)nc3c2c(=O)n(C)c(=O)n3C)n1`, the inhibition was -0.81% (inactive).

Turning to `CSc1nc(-c2ccccc2)nc(C(Cl)Cl)n1`, the inhibition was -6.27% (inactive).

Take `CCOc1ccc(N(CC(=O)NCCc2ccc(OC)cc2)S(C)(=O)=O)cc1`: the inhibition is -0.93% (inactive).

On to `CCOc1cc(S(=O)(=O)NCc2ccc3c(c2)OCO3)ccc1F`, for which the inhibition is -2.91% (inactive).

As for `COc1cccc(NCCC(=O)c2cccc([N+](=O)[O-])c2)c1`, the inhibition was -2.37% (inactive).

`COC(=O)C1=C(C)NC2=C(C(=O)c3ccccc32)C1c1ccc(-c2ccc(C(=O)O)cc2)o1` (configuration not stated): the inhibition was 17.7% (inactive).

With `O=C(NNC(=O)c1ccc(Cl)nc1)c1ccc(Br)cc1`, the inhibition is -5.62% (inactive).

Consider `CN(C)CCCNC(=O)/C=C/c1ccc(OCc2c(F)cccc2Cl)cc1`, for which the inhibition is 28.6% (active).

Turning to `Cc1noc(C)c1COc1ccccc1C(=O)N(C)CC(=O)Nc1cccc(F)c1`, the inhibition is 8.24% (inactive).

In the case of `Cc1ccc(S(=O)(=O)N[C@H](CO)C(C)C)cc1`, the inhibition is 2.76% (inactive).

Regarding `CCC(O)C1CCN(Cc2cn(-c3ccc(OC)cc3)nc2-c2cccc(F)c2)CC1` (configuration not stated), the inhibition was 8.4% (inactive).

Turning to `CC(C)[C@H](NC(=O)c1ccc(F)cc1)C(=O)OCC(=O)NC(=O)c1cccn1C`, the inhibition is -4.59% (inactive).

For the compound `Cc1csc(NC(=O)NC2(C(F)(F)F)Oc3ccccc3O2)n1`, the inhibition is 49.8% (active).

For the compound `CCCCCNC(=O)C(c1ccc(OC)cc1)n1c(=O)c(-c2ccccc2)nc2ccccc21` (configuration not stated), the inhibition was 1.61% (inactive).

For the compound `COc1ccc(-c2cc(C(F)(F)F)nc(S(C)(=O)=O)n2)cc1OC`, the inhibition was 26.6% (active).

Turning to `O=C(NCCN1CCN(C(=O)c2cccc([N+](=O)[O-])c2)CC1)C(=O)NCc1ccc(Cl)cc1`, the inhibition was 12.1% (inactive).

With `CCCn1c(N)c(N(CCOC)C(=O)C2CCCC2)c(=O)[nH]c1=O`, the inhibition was -0.19% (inactive).

With `COc1ccc(Cl)cc1NC(=O)CCS(=O)(=O)c1ccc(Br)cc1`, the inhibition is -6.29% (inactive).

For `O=C1/C(=C\c2ccc(O)cc2)CCC1CNc1ccc(Cl)cc1` (configuration not stated), the inhibition was 23.7% (active).

Turning to `CC1CCC(NS(=O)(=O)c2ccc3c(c2)CC(=O)N3)CC1` (configuration not stated), the inhibition was 2.49% (inactive).

As for `COc1cccc2cc(C(C)N(CCCN3CCOCC3)C(=O)Nc3ccc(Cl)cc3)oc12` (configuration not stated), the inhibition was 7.7% (inactive).

As for `CC1(Oc2cccc(F)c2)CCN(Cc2ccccc2OC(F)F)C1` (configuration not stated), the inhibition is -9.44% (inactive).

On to `Cc1ccccc1CN1C[C@@H]2C[C@@H](c3ccc4nsnc4c3)N3CCC[C@@]23C1=O`, for which the inhibition was 0.89% (inactive).

Turning to `C=CCC[C@H](CCCCC)OC(=O)/C=C/[C@H](O)[C@@H](O)C[C@@H](O)CC=C`, the inhibition was -7.52% (inactive).

Consider `CN(C)C(=O)COC(=O)c1cccc(S(=O)(=O)N2CC3(C)CC2CC(C)(C)C3)c1` (configuration not stated), for which the inhibition is -4.49% (inactive).

Consider `CN1CCN(C2Cc3ccc(Cl)cc3Sc3ccc(F)cc32)CC1` (configuration not stated), for which the inhibition is 10.5% (inactive).

On to `CCCCN(CC)CCCNC(=O)c1ccc(CSc2nc3ccncc3[nH]2)cc1`, for which the inhibition is -1.26% (inactive).

Turning to `Cc1ccccc1/C=C\c1nc(O)c([N+](=O)[O-])c(=O)[nH]1`, the inhibition was 15.6% (inactive).

Take `CN(C)CCOc1cccc(Br)c1`: the inhibition was -5.46% (inactive).

As to `O=C(CS(=O)(=O)Cc1ccccc1)Nc1cccnc1`, the inhibition was -3.38% (inactive).

For `COc1ccc(C(C(=O)NCc2ccccc2)n2c(=O)c(-c3ccccc3)nc3ccccc32)cc1` (configuration not stated), the inhibition is 18.6% (inactive).

As for `CC1CCCC(NC(=O)COC(=O)c2ccccc2C(=O)N(C)C2CCCCC2)C1C` (configuration not stated), the inhibition was 1.5% (inactive).

In the case of `O=C(COC(=O)CN1C(=O)C2CCCCC2C1=O)Nc1ccc(F)c(F)c1F` (configuration not stated), the inhibition is -2.34% (inactive).

Regarding `COc1ccc(C2NC(=S)NC3=C2CCc2ccccc23)cc1OC` (configuration not stated), the inhibition was -20.7% (inactive).

For the compound `COC(=O)[C@@H]1CCCN1C(=O)c1cc(COc2cccc3cccnc23)on1`, the inhibition was -0.57% (inactive).

Turning to `O=C(c1cc(COc2ccc(F)cc2F)on1)N1CCOCC1`, the inhibition was -0.17% (inactive).

With `Cc1nc(-c2ccccc2)sc1C(=O)/C=C/c1ccccc1`, the inhibition is 36% (active).

`O=c1[nH][nH]c2c1[C@H](c1ccc(Cl)cc1)O[C@H](CCc1ccccc1)C2`: the inhibition is 29.6% (active).

On to `Cc1cccc(C)c1NC(=O)CCCSc1nnc(-c2ccco2)n1-c1ccccc1`, for which the inhibition is -1.49% (inactive).

For the compound `CC(C)Cc1nn2c(=O)cc(O)nc2s1`, the inhibition was 4.21% (inactive).

In the case of `O=C(Cn1cc(C(=O)C2CC2)c2ccccc21)Nc1ccccc1Cl`, the inhibition is -0.4% (inactive).

Consider `CC1(C)CCSC(/C=C/c2ccccc2)=N1`, for which the inhibition is 40.5% (active).

Turning to `CCOc1ccccc1NC(=S)C(=C([O-])c1ccc2c(c1)OCCO2)[n+]1ccc(CC)cc1`, the inhibition was -7.74% (inactive).

As to `CCOc1cc(C(=O)O)ccc1OCCOc1ccccc1`, the inhibition was -0.9% (inactive).

Consider `CCCc1nc2ccccc2n1C(C)C(=O)NC(C)(C)C` (configuration not stated), for which the inhibition was 5.62% (inactive).

Take `CCOc1ccccc1NC(=O)CCc1nnc2ccc(NCc3ccco3)nn12`: the inhibition was 16.7% (inactive).

In the case of `C#CCOCCOCCOCCNc1nc(N2CCN(C(=O)C([C@@H](C)O)n3cc([C@@H](N)CCCCN)nn3)CC2)nc(N2CCN(C(=O)[C@H](CCCCN)n3cc(CN)nn3)CC2)n1` (some centres not stated), the inhibition was 8.85% (inactive).

In the case of `CC1(C(=O)NS(=O)(=O)c2ccccc2)CCN1C(=O)C/C=C/c1ccccc1` (configuration not stated), the inhibition is 11% (inactive).

Consider `COc1ccc(NC(=O)C(c2ccncc2)n2c(=O)c(-c3cc4ccccc4[nH]3)nc3ccccc32)cc1` (configuration not stated), for which the inhibition is -4.13% (inactive).

Consider `CC1=NN(C(C)C)C(=O)C1`, for which the inhibition is -11.8% (inactive).

As for `COC(=O)COc1cccc2c(=O)n(CC(=O)NCc3ccccc3)ccc12`, the inhibition was -4.9% (inactive).

Regarding `CCc1ccccc1NC(=O)c1cc(-c2ccc3c(c2)OCO3)on1`, the inhibition was -4.14% (inactive).

For `Cc1cccc(NS(=O)(=O)c2ccc(C)c(C(=O)NCc3cccnc3)c2)c1`, the inhibition is 3.74% (inactive).

In the case of `Cc1cccc(-c2ncc(CN3CCC(CO)(CCCc4ccccc4)CC3)cn2)c1`, the inhibition is 12.2% (inactive).

For `CCOc1ccc(CCN2C(=O)C(=O)N([C@@H](Cc3ccc(O)cc3)CN3CCC[C@H]3CN3C(=O)C(=O)NC[C@@H]3CC(C)C)C[C@@H]2Cc2ccccc2)cc1`, the inhibition was 3.51% (inactive).

As for `Nc1cccc(OCCCCCOc2cccc(N)c2)c1`, the inhibition was 68.8% (active).

As for `CC(C)(C)C1C/C(=C/c2ccco2)C(=O)/C(=C/c2ccco2)C1` (configuration not stated), the inhibition was 52.8% (active).

Take `Cc1cccc(C)c1NC(=O)C(c1cccc2ccccc12)n1c(=O)c(-c2ccco2)nc2ccccc21` (configuration not stated): the inhibition is 71.4% (active).

With `O=C(NCCS(=O)(=O)NCc1ccc(Cl)cc1)c1ccccc1`, the inhibition is -6.46% (inactive).
